{
  "source": "PubChem BioAssay (NCATS)",
  "key": {"[1]": {"assay": "P-glycoprotein substrates identified in KB-8-5-11 adenocarcinoma cell line, qHTS therapeutic library screen (AID 1346987); also: nearly all actives have a fitted effect of over 65% in size; as to activity change, negative = cytotoxicity: series mostly up to about 44 µM", "method_in_brief": "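In this qHTS, P-gp-rich KB-8-5-11 cells received library compounds across a concentration range. Viability was quantified by luminescence after 72 h at 37 degree C.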"}, "[2]": {"assay": "NS1 protein of Zika virus - qHTS assay to identify small molecule inhibitors in human HEK 293 cells (AID 1347053); also: series mostly up to about 46 µM; nearly all actives have a fitted effect of over 55% in size", "method_in_brief": "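Read-out is a two-antibody TR-FRET for ZIKV NS1, normalized between uninfected cells and infected cells. Compound added 1 h before MR766 infection at MOI 0.5; human HEK 293 cells incubated 24 h, 37 C.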"}, "[3]": {"assay": "qHTS of pediatric cancer cell lines to identify multiple opportunities for drug repurposing: Primary screen for TC32 cells (AID 1347089); also: nearly all actives have a fitted effect of over 60% in size", "method_in_brief": "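Luminescent CellTiter-Glo read-out of metabolically active TC32 cells after 48 h compound exposure. Primary: MIPE 11-point, 0.78 nM–46 µM; NPC 8-point, 0.59 nM–46 µM. Confirmatory: 11-point dilutions.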"}, "[4]": {"assay": "qHTS of pediatric cancer cell lines to identify multiple opportunities for drug repurposing: Primary screen for DAOY cells (AID 1347090); also: series mostly up to about 46 µM; nearly all actives have a fitted effect of over 55% in size", "method_in_brief": "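Cell viability, CellTiter-Glo luminescence; 500-1,000 cells/well, 8- or 11-point titration, 48 h compound exposure at 37 degrees C, 5% CO2. Controls: DMSO neutral, bortezomib 2.3 µM final as positive.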"}},
  "note": "Inconclusive results are not listed. Where a call stands in place of a potency, no number is given. Unmarked numbers belong to inactive results. Active and inactive are the calls of the source. Calls follow the shape of the dose curve; as a rule, active = well fitted curve in the direction sought with a large enough effect; inconclusive = small, poorly fitted or top-dose-only effect, or another doubt; inactive = no such curve, though single readings can be large; an effect the other way counts as inactive or inconclusive.",
  "data": [
    {"compound": "CCC/C=C/C(=O)O[C@H]1CC(C)(C)CC2[C@]13[C@H](O)O[C@@]21CCC2[C@@]4(C)CC[C@H](O[C@@H]5O[C@H](C(=O)O)[C@@H](O)[C@H](O[C@@H]6O[C@H](CO)[C@H](O)[C@H](O)[C@H]6O[C@@H]6O[C@@H](C)[C@H](O)[C@@H](O)[C@H]6O[C@@H]6OC[C@](O)(CO)[C@H]6O)[C@H]5O[C@@H]5O[C@H](CO)[C@H](O)[C@H](O)[C@H]5O)C(C)(C)C4CC[C@@]2(C)[C@]1(C)C[C@H]3OC(C)=O", "note": "(stereo partly specified)", "values": [
      {"measurement": "activity change, negative = cytotoxicity", "setting": "[1]", "value": "0.402% [at 9.29 µM]"}
    ]},
    {"compound": "CCCCNC(=O)[C@@H]1Cc2ccccc2N1C(=O)[C@@H](N)CC", "values": [
      {"measurement": "Potency", "setting": "[1]", "value": "inactive"}
    ]},
    {"compound": "CC1=CCC2C(C)(CO)CCCC2(C)C1CC12OC1C(O)C(CO)=CC2O", "note": "(stereo unspecified)", "values": [
      {"measurement": "Potency", "setting": "[1]", "value": "inactive"}
    ]},
    {"compound": "COC1=Cc2c(nc3n(c2=O)C(C)C(=O)NC3(O)C(C)C)OC=C1", "note": "(stereo unspecified)", "values": [
      {"measurement": "Potency", "setting": "[1]", "value": "inactive"}
    ]},
    {"compound": "O=C(O)[C@H]1CCCC[C@H]1C(=O)N1CCc2ccccc2[C@H]1CN1C(=O)c2ccccc2C1=O", "values": [
      {"measurement": "Potency", "setting": "[1]", "value": "inactive"}
    ]},
    {"compound": "C[C@H]1CN(C[C@H](Cc2ccccc2)C(=O)NCC(=O)O)CC[C@@]1(C)c1cccc(O)c1", "values": [
      {"measurement": "Potency", "setting": "[1]", "value": "inactive"}
    ]},
    {"compound": "COc1ccc2c(c1)O[C@H](O[C@@H]1O[C@H](CO)[C@@H](O)[C@H](O)[C@H]1O)C(=O)N2", "values": [
      {"measurement": "Potency", "setting": "[1]", "value": "inactive"}
    ]},
    {"compound": "COC(=O)[C@H](CC1C=NC=N1)NCC12CC3CC(CC(C3)C1)C2", "note": "(stereo partly specified)", "values": [
      {"measurement": "Potency", "setting": "[1]", "value": "inactive"}
    ]},
    {"compound": "C/C(=C\\CCC(C)(O)c1ccc(C)cc1)C(=O)O", "note": "(stereo unspecified)", "values": [
      {"measurement": "Potency", "setting": "[1]", "value": "inactive"}
    ]},
    {"compound": "COc1ccc(C(O[C@@H]2O[C@H](CO)[C@@H](O)[C@H](O)[C@H]2O)C(CO)Oc2ccc(/C=C/CO)cc2OC)cc1O", "note": "(stereo partly specified)", "values": [
      {"measurement": "Potency", "setting": "[1]", "value": "inactive"}
    ]},
    {"compound": "CC(CCC1C(C(=O)O)=CC(=O)CC1(C)C)O[C@@H]1O[C@H](CO)[C@@H](O)[C@H](O)[C@H]1O", "note": "(stereo partly specified)", "values": [
      {"measurement": "Potency", "setting": "[1]", "value": "inactive"}
    ]},
    {"compound": "CC(=O)OC(C)OC(=O)C(C)c1ccc(-c2ccccc2)c(F)c1", "note": "(stereo unspecified)", "values": [
      {"measurement": "Potency", "setting": "[1]", "value": "inactive"},
      {"measurement": "outcome", "setting": "[2]", "value": "inactive"},
      {"measurement": "outcome", "setting": "[3]", "value": "inactive"},
      {"measurement": "outcome", "setting": "[4]", "value": "inactive"}
    ]},
    {"compound": "CC[C@@H](c1ccc(F)c(F)c1)n1c(C(=O)OC)c(-c2ccno2)[nH]c1=S", "values": [
      {"measurement": "Potency", "setting": "[1]", "value": "inactive"}
    ]},
    {"compound": "COc1cccc(-n2nc(C(=O)O)cc2-c2ccc(C3CCCCC3)c(Cl)c2)c1", "values": [
      {"measurement": "Potency", "setting": "[1]", "value": "inactive"}
    ]},
    {"compound": "Cn1c(=O)cc(N2CCCC(N)C2)n(Cc2ccccc2C#N)c1=O", "note": "(stereo unspecified)", "values": [
      {"measurement": "Potency", "setting": "[1]", "value": "inactive"}
    ]},
    {"compound": "C=CC1(C)CC(O)C2(CCC3C(C)(C(=O)O)CCCC3(C)C2=O)C1", "note": "(stereo unspecified)", "values": [
      {"measurement": "Potency", "setting": "[1]", "value": "inactive"}
    ]},
    {"compound": "CC1=CC(=O)C[C@H]2[C@@H]1CC[C@@H](C)[C@]21CO[C@H](c2ccoc2)C1=O", "values": [
      {"measurement": "Potency", "setting": "[1]", "value": "inactive"}
    ]},
    {"compound": "CO[C@@]12CC3[C@@H]([C@@H](O)[C@@H](OC(C)=O)C4[C@](C)(COC(C)=O)CCC[C@]34C)[C@@H](C)C1=CC(=O)O2", "note": "(stereo partly specified)", "values": [
      {"measurement": "Potency", "setting": "[1]", "value": "inactive"}
    ]},
    {"compound": "CC(C)(C)NC(=O)[C@@H]1C[C@@H]2CCCC[C@@H]2CN1C[C@@H](O)[C@H](Cc1ccccc1)NC(=O)[C@H](CC(N)=O)NC(=O)c1ccc2ccccc2n1", "values": [
      {"measurement": "Potency", "setting": "[1]", "value": "inactive"}
    ]},
    {"compound": "C=C1C2=CC(O)C(C)C1(C)CC/C(C)=C/CCC1(C)OC1C2=O", "note": "(stereo unspecified)", "values": [
      {"measurement": "Potency", "setting": "[1]", "value": "inactive"}
    ]},
    {"compound": "CO[C@H]1C=CO[C@@]2(C)Oc3c(C)c(O)c4c(O)c(c5c(nc6cc(C)ccn65)c4c3C2=O)NC(=O)/C(C)=C\\C=C[C@H](C)[C@H](O)[C@@H](C)[C@@H](O)[C@@H](C)[C@H](OC(C)=O)[C@@H]1C", "values": [
      {"measurement": "Potency", "setting": "[1]", "value": "inactive"}
    ]},
    {"compound": "C/C=C/C=C/C=C/C(=O)O[C@@H]1[C@@H](OC)C2=C(C(=O)N(C(C)C(=O)O)C2)[C@@]2(C)CCCC(C)(C)[C@H]12", "note": "(stereo partly specified)", "values": [
      {"measurement": "Potency", "setting": "[1]", "value": "inactive"}
    ]},
    {"compound": "CC1CCCC2OC2C(=O)c2c(O)cc(O)cc2CC(=O)O1", "note": "(stereo unspecified)", "values": [
      {"measurement": "Potency", "setting": "[1]", "value": "inactive"}
    ]},
    {"compound": "CC(=O)N1c2ccccc2C2(O)CC3C(=O)NC(CC(C)C)C(=O)N3C12", "note": "(stereo unspecified)", "values": [
      {"measurement": "Potency", "setting": "[1]", "value": "inactive"}
    ]},
    {"compound": "CC(=O)O[C@@H]1[C@@H](OC(=O)/C=C/c2ccccc2)[C@H](C)O[C@@H](O[C@H]2[C@@H]3C=CO[C@@H](O[C@@H]4O[C@H](CO)[C@@H](O)[C@H](O)[C@H]4O)[C@@H]3[C@@]3(CO)O[C@@H]23)[C@@H]1OC(C)=O", "values": [
      {"measurement": "Potency", "setting": "[1]", "value": "inactive"}
    ]},
    {"compound": "Cc1c(CN(C)C(=O)/C=C/c2cnc3c(c2)CCC(=O)N3)oc2ccccc12", "values": [
      {"measurement": "Potency", "setting": "[1]", "value": "inactive"}
    ]},
    {"compound": "OC[C@H]1O[C@@H](Oc2cc(O)cc(-c3cc4ccc(O)cc4o3)c2)[C@H](O)[C@@H](O)[C@@H]1O", "values": [
      {"measurement": "Potency", "setting": "[1]", "value": "inactive"}
    ]},
    {"compound": "Cc1ccc(Sc2cncc3sc(C(N)=O)cc23)cc1", "values": [
      {"measurement": "Potency", "setting": "[1]", "value": "inactive"}
    ]}
  ]
}
